# High-throughput results: PubChem BioAssay, several laboratories
# The list is not random: actives were taken first. Their share in the collection is about 4.6%.
# GRIN3A LBD mod: binders of NR3A ligand-binding domain, primary screen, biophysical, differential scanning fluorimetry, uHTS; NR3A LBD differential scanning fluorimetry, Tm shift; 0% = protein alone, 100% = glycine-bound protein; Tm shift relative to glycine control, % at 25 µM; AID 1259313, 2017; Glutamate receptor ionotropic, NMDA 3A (GRIN3A) ligand-binding domain; 2.5% of 340,000 active;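 active = melting temperature shift of at least 10% of the positive control shift, at one fixed dose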
# ADAM17 inh: ADAM17 inhibitors, primary screen, biochemical, QFRET | recombinant ADAM17, EDANS/DABCYL FRET peptide cleavage | AID 720648, 2013 | inhibition, % at 6.95 µM | 0.83% of 370,000 active;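 active = inhibition above the mean of compounds lying between control limits plus 3 SD, set per campaign, cut at about 8.5% in these data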;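 note: 0% = DMSO-only wells as the low control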
# Target sequence (P78536 215-824 limits assumed): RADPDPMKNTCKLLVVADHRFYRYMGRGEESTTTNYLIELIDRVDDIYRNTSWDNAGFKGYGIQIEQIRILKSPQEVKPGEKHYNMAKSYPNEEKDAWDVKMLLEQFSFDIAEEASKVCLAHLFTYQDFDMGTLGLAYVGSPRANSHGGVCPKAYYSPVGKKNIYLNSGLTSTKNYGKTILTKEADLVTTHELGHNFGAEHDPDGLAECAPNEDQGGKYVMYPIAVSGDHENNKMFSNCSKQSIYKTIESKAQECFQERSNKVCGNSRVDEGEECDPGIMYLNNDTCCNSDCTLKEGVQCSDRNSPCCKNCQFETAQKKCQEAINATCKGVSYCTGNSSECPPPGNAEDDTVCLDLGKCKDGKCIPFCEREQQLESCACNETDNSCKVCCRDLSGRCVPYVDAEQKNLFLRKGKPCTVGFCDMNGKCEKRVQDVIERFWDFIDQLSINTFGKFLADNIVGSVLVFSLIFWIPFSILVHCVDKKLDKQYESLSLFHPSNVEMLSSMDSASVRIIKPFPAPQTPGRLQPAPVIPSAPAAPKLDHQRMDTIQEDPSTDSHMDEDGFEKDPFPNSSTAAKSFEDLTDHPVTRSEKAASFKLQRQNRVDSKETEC
# FAS TE block: FAS thioesterase domain inhibitors, primary screen, biochemical, fluorescence intensity, uHTS; Fatty acid synthase (Homo sapiens), P49327; recombinant FAS-TE, OMFH fluorogenic substrate, fluorescence endpoint; inhibition, % at 15 µM; 0.67% of 360,000 active; AID 602261, 2012;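 active = compounds whose normalised, plate-corrected inhibition of enzyme fluorescence in the single-dose primary screen is 50% or more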;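 note: 0% = DMSO with enzyme and 100% = substrate without enzyme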
# ADAM10 inh: human ADAM10 inhibitors, primary screen, biochemical, QFRET, HTS; AID 720582, 2013; 0.62% of 370,000 active; recombinant ADAM10, EDANS/DABCYL FRET peptide cleavage, 3 h; inhibition, % at 7 µM; Disintegrin and metalloproteinase domain-containing protein 10 (Homo sapiens), O14672;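 active = inhibition above a per-campaign cutoff equal to the mean of compounds falling between control-based bounds plus 3 SD, cut at about 20% in these data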;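 note: 0% = DMSO wells while the 100% control is not disclosed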
# proKLK7 act: proKLK7 zymogen activators, primary screen, biochemical, fluorescence intensity; Kallikrein-7 (Homo sapiens), P49862; purified proKLK7, EDANS-DABCYL substrate fluorescence; 100% is mature enzyme control, 0% vehicle; activation, % at 7 µM; 0.9% of 370,000 active;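 active = activation above the mean of all tested compounds plus 3 SD, computed per campaign excluding outliers beyond control limits, cut at about 13% in these data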
# Active calls of the source: *; i = inactive; . = no result given.
SMILES,GRIN3A LBD mod,ADAM17 inh,FAS TE block,ADAM10 inh,proKLK7 act
C[C@@H]1C[C@H]2O[C@@H]2/C=C\C=C\C(=O)Cc2cc(O)cc(O)c2C(=O)O1,.,-6.1,.,-19.1,4.3
O=C(Nc1ccc2c(c1)CCC2)c1ccc(F)cc1,3.0,1.1,3.4,4.1,-0.5
C=CCN=C1NC(c2ccccc2)C(C(=O)OC)=C(C)N1Cc1ccccc1C(F)(F)F (stereo unspecified),.,-9.8,.,-19.5,0.0
COc1cccc(/C=N/NC(=O)c2nnn(-c3nonc3N)c2CN(C)c2ccccc2)c1,19.5*,3.0,17.1,13.2,-0.3
Fc1ccc(CCNC(=S)Nc2ccc(F)c(Cl)c2)cc1,34.9*,1.9,26.1,8.7,0.2
COC(=O)[C@H](CCSC)NC(=O)Cn1cnc(C(=O)Nc2ccc(C)c(C)c2)n1,12.7*,-0.8,-4.5,4.3,-0.2
CCOc1ccc(OCCC(=O)OC(C)C(=O)Nc2ccc(C(C)=O)cc2)cc1 (stereo unspecified),20.4*,2.8,6.5,-4.8,-0.2
O=C(Nc1ccc2c(c1)OCO2)Nc1ccc(Cl)cc1Cl,34.2*,-0.7,-3.6,2.7,-0.2
Cc1ccc(C(=O)/C=C/c2cn(CC(O)CN3CCOCC3)c3ccccc23)cc1 (stereo unspecified),-4.9,-6.9,-8.3,-9.8,-3.4
Cc1cccc(C)c1OCc1nnc(NC(=O)CSc2ccc(Cl)cc2)s1,-0.3,-0.9,-6.7,3.5,-0.1
COC(=O)[C@H](C(C)C)N1CCc2nnn(CC3CCCCC3)c2-c2ccccc2S1(=O)=O,.,2.5,.,6.9,0.3
O=c1cc(-c2ccc(O)cc2)oc2c(-c3c(O)cc(O)c4c(=O)cc(-c5ccc(O)cc5)oc34)c(O)cc(O)c12,21.4*,2.0,20.1,-1.5,0.6
Fc1ccc(-c2n[nH]c(=S)n2N=Cc2ccc(OCc3ccccc3)cc2)cc1,.,3.1,.,-1.0,-0.5
CC(=O)Nc1sc2c(c1-c1nc3ccccc3s1)CCOC2,.,-37.2,.,-136.9,.
O=C(Nc1ccccc1Cc1ccccc1)c1ccccc1NS(=O)(=O)c1ccc(Cl)s1,34.2*,3.4,40.0,15.4,0.3
O=C1/C(=C\c2ccc(O)cc2)SC(=S)N1/N=C/c1ccc(O)cc1,18.8*,-4.6,-23.6,-5.1,-0.3
S=C(NCCC(c1ccccc1)c1ccccc1)Nc1ccc(Cl)cc1,14.7*,7.3,24.1,13.5,-0.4
O=C(CSc1nc2ccccc2n1Cc1ccccc1)NN=Cc1c[nH]c2ccccc12,.,6.7,.,11.9,0.7
C=CCn1c(SCC(=O)Nc2cc(C)on2)nc2sc(CC)cc2c1=O,-0.9,-2.1,0.6,6.3,-0.7
CCCC(C(=O)NCc1ccc(OC)cc1)N(Cc1ccco1)C(=O)c1snc(C(N)=O)c1N (stereo unspecified),14.2*,-45.0,5.3,-109.5,0.8
CC(C)C[C@H]1COc2cc(N3CCCC3)ccc2S(=O)(=O)N1C,.,3.9,.,7.5,0.0
O=C(Nc1cccc(-n2cnnn2)c1)c1ccoc1COc1ccc(Cl)cc1,21.2*,2.4,35.7,4.4,0.3
N#CCC[C@H]1CC[C@]2(CCCN(Cc3cccc4ccccc34)C2)O1,.,0.2,.,1.2,0.2
COc1ccc([C@@H]2[C@@H]3C(=O)N(C(C)(C)C)C(=O)[C@@H]3[C@]3(CC(C)C)C(=O)N(c4ccccc4)C(=O)N23)cc1,-1.7,-1.7,11.6,0.1,0.0
Cc1ccc(N(CC(=O)Nc2ccc3c(c2)OCCO3)S(=O)(=O)c2c(C)noc2C)cc1,-6.5,4.9,5.0,13.6,0.1
SMILES,GRIN3A LBD mod,ADAM17 inh,FAS TE block,ADAM10 inh,proKLK7 act
O=C(NC1CCCCC1)Oc1cc2oc(=O)sc2cc1Br,5.0,4.4,11.9,26.3*,0.8
N/C(=N\OC(=O)c1cccc(Br)c1)c1ccc([N+](=O)[O-])cc1,13.7*,2.2,13.9,10.2,0.8
O=C(c1cc(COc2cccc(C(F)(F)F)c2)on1)N1CCC(c2ccncc2)CC1,0.9,2.8,12.9,-1.4,0.3
O=C(N=Nc1c(O)[nH]c2c(Cl)cc(Cl)cc12)c1ccccc1O,.,-2.5,.,-2.4,0.7
Cc1ccc(-c2cc(-c3ccc(F)cc3)n[nH]2)c(O)c1,11.8*,7.2,5.9,15.6,-0.4
O=c1nc(Nc2ccc(Br)cc2)sc2ccc([N+](=O)[O-])cc12,13.4*,3.7,6.7,1.0,-0.1
COc1cc(C(=O)Nc2sc(C)c(C)c2C(=O)O)cc(OC)c1OC,15.5*,-1.4,-2.1,0.9,0.1
Nc1ccn([C@@H]2O[C@H](C(=O)N[C@H](Cc3ccccc3)C(=O)Nc3ccc4scnc4c3)[C@@H](O)[C@H]2O)c(=O)n1,.,-6.6,.,-9.8,-0.2
COCCN(CCOC)C(=O)[C@@H](Cc1ccccc1)NC(=O)[C@H]1O[C@@H](n2ccc(N)nc2=O)[C@H](O)[C@@H]1O,.,-0.1,.,1.0,0.1
CCOC(=O)[C@]12CCCCC/C=C\1N(CCc1ccc(Cl)cc1)C(=O)[C@H]2CC(=O)N1CCOCC1,.,3.1,.,-0.6,0.3
O=S(=O)(c1ccccc1)N1CCCc2nc(-c3ccc(F)cc3)ccc21,.,4.0,.,7.4,-0.1
Cc1nc(C(=O)O)cc2c1[nH]c1ccccc12,-2.4,-498.5,-5.8,i,58.6*
O=C(Nc1cc(S(=O)(=O)Nc2ccc(Cl)cc2)ccc1O)c1ccc(S(=O)(=O)N2CCCCCC2)cc1,29.6*,-0.1,-13.0,3.4,0.6
COC(=O)C1CCCN(C(=O)C2CCN(S(=O)(=O)c3cccc4cccnc34)CC2)C1 (stereo unspecified),.,-0.9,.,-4.0,0.3
CCOc1ccc2nc(NC(=O)CSC3=NCCS3)sc2c1,18.4*,1.4,-38.0,9.7,0.7
COc1cc(-n2c(C)nc3cc(C(=O)N4CC(C)CC(C)C4)ccc32)cc(OC)c1OC (stereo unspecified),.,4.1,.,2.9,-0.1
CCCC/C=C1/[C@@H](CC)N(Cc2ccc(OC)cc2OC)C2=N[C@H](c3ccccc3)CC(=O)N21,.,-7.8,.,-4.5,.
CC(=O)c1ccc(NS(=O)(=O)c2ccc(N/C=C/C(=O)c3ccc(F)cc3)cc2)cc1,15.9*,1.1,18.7,2.5,-3.6
CCc1ccccc1N(CC(=O)Nc1cccnc1)S(=O)(=O)c1ccccc1,11.7*,-0.2,-1.1,-0.8,0.5
COc1ccc(NC(=O)CCC(=O)OCc2ccc([N+](=O)[O-])cc2)cc1,19.9*,-1.1,6.1,-4.4,-0.5
Cc1c(Cc2ccccc2)sc(/N=C/c2c(O)ccc3ccccc23)c1C(N)=O,11.5*,.,-6.1,.,.
O=C(NCCc1ccncc1)Nc1ccc(Cl)c(Cl)c1,18.0*,0.0,10.0,3.3,0.2
COc1ccc(CN2C[C@@]3(O)CC[C@@H](O)[C@@H](OC)[C@@H]3[C@@](C)(O)[C@@H]2CC=C(C)C)cc1,.,0.2,.,-5.1,-0.1
CNC(=S)NCCc1ccc(OC)c(OC)c1,-0.3,-0.3,-11.3,-7.2,-0.2
C/C(=N/NC(=O)c1ccoc1C)c1cccs1,.,1.7,.,5.4,0.4
Cc1ccccc1CS(=O)(=O)Cc1ccc(C(=O)Nc2c(C)cccc2C)o1,.,-0.7,.,-2.7,-0.4
